# aSyn rescue: alpha-synuclein toxicity inhibition in yeast; Potency, µM (doses to about 46.1 µM), for the others: at the top dose growth rescue (activation), usual class: activators; 370,000 compounds, 0.14% hits; Yeast expressing alpha-synuclein, growth rescue, BacTiter-Glo, 24 h; note: % of control where 0% means no effect; nearly all actives have a fitted effect of over 65% in size
#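 Readout is rescue of growth in alpha-synuclein-expressing yeast, so inhibitors of toxicity appear as activators. Growth after 24 hr at 30 deg C in galactose medium is quantified by luminescence.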
# Abeta rescue: restores growth of yeast expressing A-beta42 peptide; yeast expressing A-beta42, growth rescue, OD600, 48 h; response scale: 0% DMSO, 100% iron-clioquinol control; 410,000 compounds, 0.063% hits; Potency, µM (titrated, usually from 46.1 µM), most hits filed as activators; note: nearly all actives have a fitted effect of over 55% in size
#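 Growth rescue measured by 600 nm absorbance after 48 h yeast culture at 30 C with compound. Values normalized between DMSO and an equimolar ferric chloride plus clioquinol control.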
# TDP43 rescue: inhibitors of TDP-43 toxicity in yeast | Potency, µM (top dose mostly 46.1 µM), for the others: at the highest dose growth rescue (activation), actives largely listed as activators | TDP-43 expressing yeast growth rescue, BacTiter-Glo, 24 h | AID 652104 | 410,000 compounds, 1.8% hits; note: % of control where 0% means no effect; nearly all actives have a fitted effect of over 50% in size
#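 In this qHTS, compounds that restore growth of yeast expressing TDP-43 appear as activators. Cells (OD600=0.02, galactose medium, raffinose-pregrown) are incubated with compound 24 hr at 30 deg C and growth is quantified by BacTiter-Glo.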
# FUS yeast rescue: FUS proteinopathy suppression in yeast; S. cerevisiae FUS-expressing, growth rescue, OD600, 24 h; Potency, µM (top dose mostly 76.6 µM), actives largely listed as activators; 390,000 compounds, 0.24% hits;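 note: plate controls were DMSO vehicle for no effect and reference control for full effect; nearly all actives have a fitted effect of over 55% in size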
#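 Absorbance at 600 nm, taken 24hr after compound addition, measured rescue of FUS-yeast growth at 30C. Induction used 2% galactose with seeding at OD 0.005. Controls: CP55940 from 92uM final, DMSO only.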
# The depositor's hits bear a star; i = inactive; ? = inconclusive; nt = no result given; ! = not confirmed by another sample; [ ] = dose if it differs, or a comment. An excerpt weighted towards active compounds, which were near 2.1% of everything screened. Calls come from the whole dose curve; as a rule, active = well fitted curve in the direction sought with a large enough effect; inconclusive = small, poorly fitted or top-dose-only effect, or another doubt; inactive = no such curve, though single readings can be large; an effect the other way counts as inactive or inconclusive. Potency is the fitted concentration of half-maximal effect.
SMILES,aSyn rescue,Abeta rescue,TDP43 rescue,FUS yeast rescue
Cc1nn(-c2ccccc2)c2sc(-c3n[nH]c(=S)o3)cc12,-43%,i,?,7.1µM*
CCCCCOc1ccc(C(=O)NCC2(c3ccccc3)CCOCC2)cc1,3%,i,-10%,?
O=C(CSc1ccnc(=O)[nH]1)NCc1ccc(F)cc1,nt,i,3.2µM*,i
COc1ccc(C(=S)N2CCCC2)cc1Br,11%,i,11µM*,i
Cc1ccccc1S(=O)(=O)NC(=O)C1(C)CCN1C(=O)c1ccccc1CCc1ccccc1 (stereo not drawn),-9%,i,35µM*,?
CC(NC(=O)CCCN1C(=O)CCn2nc(-c3cn(C)c4ccccc34)cc21)c1ccccc1 (stereo not drawn),nt,i,0%,i
c1cnc2c(c1)ccc1cccnc12,-6%,i,35µM*,i
Cc1ccc(NC(=O)Cc2ccc(-c3ccccc3)cc2)nc1,7%,?,7.1µM*,i
CCOc1ccc(C(=O)Nc2cc(-c3nc4ccccc4[nH]3)ccc2Cl)cc1[N+](=O)[O-],-14%,i,4µM*,nt
Cc1cc(NCCCCCCCNc2cc(C)nc3cc([N+](=O)[O-])ccc23)c2ccc([N+](=O)[O-])cc2n1,1%,i,14µM*,nt
CCOC(=O)C1=NN(C(=O)c2ccc(C)cc2)C(O)(c2ccc(Cl)cc2)C1 (stereo not drawn),?,i,13µM*,?
O=C(NCCCc1ccccc1)c1nn(-c2ccccc2)nc1CO,nt,i,27%,i
CCc1cc(C(=O)N2CCN(c3ccccc3OC)CC2)sc1C,3%,i,13µM*,i
Cc1ccc(-n2ncc(C(=O)NCCN3CCC(Cc4ccccc4)CC3)c2C2CCN(C(=O)OC(C)(C)C)CC2)cc1,nt,i,-9%,?
CC1C(=O)Nc2ccc(S(=O)(=O)NCc3ccc(N(C)C)cc3)cc2NC1=O (stereo not drawn),nt,i,-16%,i
CCSc1nc(-c2ccc(OC)cc2)cc(-c2ccccc2)c1C#N,14%,i,-21%,i
CCCCN1C(=O)C2(OCCCO2)c2cccc(C)c21,6%,i,20µM*,i
C[C@H](CO)N1C[C@H](C)[C@@H](CN(C)S(=O)(=O)c2cccs2)Oc2c(NC(=O)Nc3ccccc3)cccc2C1=O,1%,i,-25%,?
Cc1ccc(NC(=O)c2ccc(NC(=O)N3CCSc4ncccc43)cc2)cc1Cl,nt,i,5%,i
S=C1NCCc2ccc(Cl)cc2C1c1ccccc1 (stereo not drawn),?,i,14µM*,i
CCCC/C=C1/[C@@H](CC)N(Cc2ccc(OC)cc2OC)C2=N[C@H](c3ccccc3)CC(=O)N21,nt,nt,nt,i
COc1cccc(-c2ncc3ccccc3c2COC(=O)c2cccs2)c1,8%,i,35µM*,i
Cc1ccc(SCCC(=O)OCn2nnc3ccccc3c2=O)cc1,4%,i,35µM*,i
CCS(=O)(=O)c1nc2ccccc2n1Cc1ccccc1Cl,-4%,i,16µM*,i
O=C(Cn1c(=O)cnc2ccccc21)Nc1cc(Cl)ccc1N1CCOCC1,-1%,i,13µM*,i
SMILES,aSyn rescue,Abeta rescue,TDP43 rescue,FUS yeast rescue
O=C(O)c1ccc(CSc2nc3ccccc3o2)cc1,6%,i,13µM*,i
COc1ccc(-n2c(SCC(=O)N3CCCC3)nnc2-c2ccncc2)cc1,nt,nt,nt,i
COc1ccc(-n2c(SCC(=O)Nc3ccc(S(=O)(=O)Nc4nccs4)cc3)nnc2-c2ccccc2)cc1,nt,nt,nt,10µM*
CN(Cc1ccccc1)C(=O)CSc1c2c(nc3ccc(Cl)cc13)CCCC2,nt,i,20µM*,?
COc1ccc(S(=O)(=O)c2cc3cc(C(C)(C)C)cc(O)c3oc2=O)cc1,nt,i,-17%,40µM*
Fc1ccc(C(c2nnc(-c3ccccc3)o2)N2CCN(c3ccccc3)CC2)c(Cl)c1 (stereo not drawn),nt,i,-8%,?
Cc1cc(C)cc(Cn2c(C)c(C(=O)N(C)Cc3ccc(F)cc3)sc2=O)c1,10%,i,32µM*,i
Cc1cc(C)c(S(=O)(=O)Nc2ccc(-c3ccc(N4CCCCC4)nn3)cc2)c(C)c1,nt,i,-20%,?
O=C(c1cnc(N2CCCCC2)c2ccccc12)N1CCN(c2ccc(Cl)cc2)CC1,nt,i,?,?
Cc1ccc(S(=O)(=O)N(C(=O)c2ccncc2)c2ccc(OC(=O)c3ccncc3)cc2)c(C)c1,?,i,7.1µM*,nt
COc1ccc(-n2c(SCC(=O)Nc3ccc4c(c3)OCCO4)nnc2-c2ccccc2)cc1,nt,nt,nt,i
COc1ccccc1N1CCN(C(=O)Cc2ccc(Cl)cc2)CC1,21%,i,2%,i
CCc1ccc(NC(=O)CSc2c(C)cnc3c2c(=O)n(C)c(=O)n3C)cc1,nt,i,14%,i
COc1ccc(-c2nc3ccccc3c(=O)n2O)cc1,32µM*,i,-45%,i
COc1ccc(CN2CCCN(CC(=O)Nc3cc(C)ccc3C)S2(=O)=O)cc1,nt,i,?,i
CCc1ccc(S(=O)(=O)NCCc2csc(-c3ccccc3)n2)s1,?,i,14µM*,i
Cc1cccc2c(C(=O)N3CCN(c4ccccn4)CC3)cc(-c3cccc(Br)c3)nc12,12%,i,18µM*,?
CCOc1ccccc1CNC(=O)c1cnc2sc(N3CCCC3)nn2c1=O,nt,i,0%,i
CNC(=S)N1N=C(c2ccc(OC)cc2)CC1c1ccccc1Cl (stereo not drawn),-14%,i,3.2µM*,i
Cc1ccc(-c2nnc3ccc(SCC(=O)c4ccccc4)nn23)cc1,4%,nt,nt,nt
O=C(Nc1cc(Cl)cc(Cl)c1)c1ccc(F)c(S(=O)(=O)NCc2ccccc2Cl)c1,nt,i,13%,i
Cc1ccc(S(=O)(=O)Nc2ccccc2CNc2ccc(Br)cn2)cc1,0%,i,20µM*,nt
Cc1ccc(CNC(=O)C(C)n2c(=O)cc(-c3ccccc3)c3c(C)nn(C)c32)cc1 (stereo not drawn),nt,i,22µM*,i
S=c1[nH]c(-c2ccccc2)cn1/N=C/c1ccccc1Br,-19%,?,?,i
CCOc1ccc(C2C(C(=O)c3ccc(C)o3)=C(O)C(=O)N2Cc2cccnc2)cc1 (stereo not drawn),-7%,i,-24%,?
CCOc1ccc(Nc2nc(N)c(C(=O)c3ccccc3Cl)s2)cc1,nt,i,35µM*,i
COc1cc(OC)c(NC(=O)c2c(C)nn(-c3ccc(C)cc3)c2-n2cccc2)cc1Cl,7%,i,-13%,i
COC(=O)[C@]12CCCCC=C1N(CCC1=CCCCC1)C(=O)[C@H](CC(=O)NCc1ccccc1)C2,22%,i,35µM*,i
O=C(Nc1nc(-c2ccccn2)cs1)c1ccco1,18µM*,?,-8%,i

# Assay outcomes: PubChem, National Center for Advancing Translational Sciences (NCATS)
